Data published in PubChem BioAssay (EPA / NIEHS).
The source made the active and inactive calls. How the source made its calls: active means hit-call score of the fitted dose curve at least 0.9, where 1 is the maximum; inactive means score below 0.9.

Experiments:
[1] = ATG_PBREM_CIS: Attagene CIS-FACTORIAL HepG2 Assay for human Phenobarbital-responsive Enhancer Module (PBREM) (AID 2282955); conditions: HepG2 PBREM cis-reporter, Attagene multiplexed transcription; actives raise or lower the signal
Procedure, shortened: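 HepG2 cells transiently transfected with multiple cis-regulated reporter transcription units; endogenous factor activity at the PBREM element measured as reporter mRNA 24 h after dosing, via RT-PCR and capillary electrophoresis of fluorescent fragments; bidirectional fitting versus DMSO.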

[2] = target: Paired box protein Pax-6 (Homo sapiens) (UniProt P26367); assay: ATG_Pax6_CIS: Attagene CIS-FACTORIAL HepG2 Assay for human Paired Box 6 (PAX6) (AID 2282956); conditions: HepG2 CIS-FACTORIAL PAX6 reporter transcription, RNA readout; actives raise or lower the signal
Sequence of Paired box protein Pax-6 (Homo sapiens) (P26367 whole entry, looked up): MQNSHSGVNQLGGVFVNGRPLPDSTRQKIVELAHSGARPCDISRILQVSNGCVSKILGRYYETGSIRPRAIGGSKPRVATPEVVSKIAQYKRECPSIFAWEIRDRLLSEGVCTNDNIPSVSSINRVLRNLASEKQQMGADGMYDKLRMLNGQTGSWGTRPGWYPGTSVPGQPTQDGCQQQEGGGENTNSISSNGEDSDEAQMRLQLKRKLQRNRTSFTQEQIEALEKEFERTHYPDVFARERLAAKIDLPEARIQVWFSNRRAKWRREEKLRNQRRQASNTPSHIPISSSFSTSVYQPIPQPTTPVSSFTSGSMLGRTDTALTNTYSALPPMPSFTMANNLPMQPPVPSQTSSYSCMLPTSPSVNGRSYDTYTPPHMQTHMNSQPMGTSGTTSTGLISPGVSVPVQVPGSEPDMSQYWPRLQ
Procedure, shortened: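 Read-out is reporter transcript level, measured by RT-PCR with fluorescent primer extension and capillary electrophoresis after 24 h dosing of transfected HepG2 cells. Activity in either direction fitted relative to DMSO control.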

[3] = ATG_PXRE_CIS: Attagene CIS-FACTORIAL HepG2 Assay for human Pregnane X Receptor Element (PXRE) (AID 2282957); conditions: HepG2 Attagene CIS-FACTORIAL PXRE reporter, mRNA; actives raise or lower the signal
Procedure, shortened: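 Bidirectional activity, baselined to DMSO, derived from reporter mRNA fluorescence (RT-PCR plus capillary electrophoresis) in HepG2 cells bearing cis-promoter reporter units, 24 h exposure.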

[4] = ATG_PPRE_CIS: Attagene CIS-FACTORIAL HepG2 Assay for human Peroxisome Proliferator-activated Response Element (PPRE) (AID 2282958); conditions: HepG2 PPRE cis-element reporter, Attagene transcription factor profiling; actives raise or lower the signal
Procedure, shortened: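 HepG2 cells transiently transfected with multiplexed cis-element reporter units measure endogenous transcription factor activity. After 24 h compound exposure, reporter mRNA is quantified by RT-PCR, 6-FAM labeling, HpaI digestion and capillary electrophoresis; bidirectional fits are made against DMSO baseline.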

[5] = ATG_RORE_CIS: Attagene CIS-FACTORIAL HepG2 Assay for human RAR-related Orphan Receptor Element (RORE) (AID 2282959); conditions: HepG2 Attagene cis-factorial RORE reporter, mRNA; actives raise or lower the signal
Procedure, shortened: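 HepG2 cells transiently transfected with multiple cis-element reporter transcription units, exposed to chemical for 24 h. Reporter mRNA quantified by RT-PCR, 6-FAM primer-extension labeling, HpaI digestion and capillary electrophoresis; bidirectional fit versus DMSO baseline.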

[6] = ATG_Sox_CIS: Attagene CIS-FACTORIAL HepG2 Assay for human SRY-box transcription factor (SOX) (AID 2282960); conditions: HepG2 Attagene cis-factorial SOX reporter, mRNA; actives raise or lower the signal
Procedure, shortened: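 HepG2 cells transiently transfected with cis-element-driven multiple reporter transcription units, dosed 24 h; reporter mRNA measured by RT-PCR, FAM labelling, HpaI digestion and capillary electrophoresis. Bidirectional fit versus DMSO baseline.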

[7] = target: Transcription factor Sp1 (Homo sapiens) (UniProt P08047); assay: ATG_Sp1_CIS: Attagene CIS-FACTORIAL HepG2 Assay for human Specificity Protein 1 (Sp1) (AID 2282961); conditions: HepG2 Sp1 cis-reporter transcription, actives raise or lower the signal
Sequence of Transcription factor Sp1 (Homo sapiens) (P08047 whole entry, looked up): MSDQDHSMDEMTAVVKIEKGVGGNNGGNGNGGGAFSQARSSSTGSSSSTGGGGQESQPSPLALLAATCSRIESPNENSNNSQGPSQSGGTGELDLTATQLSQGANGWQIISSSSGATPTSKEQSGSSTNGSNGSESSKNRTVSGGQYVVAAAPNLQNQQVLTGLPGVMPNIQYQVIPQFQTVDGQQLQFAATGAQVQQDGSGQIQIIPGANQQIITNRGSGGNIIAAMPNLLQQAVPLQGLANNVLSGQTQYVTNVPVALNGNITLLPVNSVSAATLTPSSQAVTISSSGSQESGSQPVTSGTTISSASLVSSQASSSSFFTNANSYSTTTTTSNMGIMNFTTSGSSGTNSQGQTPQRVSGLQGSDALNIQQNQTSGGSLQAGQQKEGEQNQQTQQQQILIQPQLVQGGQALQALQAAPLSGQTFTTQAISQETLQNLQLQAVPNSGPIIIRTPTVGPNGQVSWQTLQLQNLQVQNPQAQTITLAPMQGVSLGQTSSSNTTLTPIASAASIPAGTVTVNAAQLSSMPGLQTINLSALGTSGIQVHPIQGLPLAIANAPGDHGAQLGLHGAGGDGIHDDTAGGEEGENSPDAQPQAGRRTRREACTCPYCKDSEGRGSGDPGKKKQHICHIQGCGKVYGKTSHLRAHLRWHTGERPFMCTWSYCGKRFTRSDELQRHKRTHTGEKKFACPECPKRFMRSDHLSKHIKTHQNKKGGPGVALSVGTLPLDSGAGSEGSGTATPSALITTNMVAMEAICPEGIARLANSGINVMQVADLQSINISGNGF
Procedure, shortened: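 HepG2 cells transiently transfected with multiple reporter transcription units driven by cis-regulatory elements; Sp1-responsive reporter mRNA measured 24 h after dosing by RT-PCR and capillary electrophoresis fluorescence, fitted bidirectionally against DMSO baseline.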

[8] = ATG_SREBP_CIS: Attagene CIS-FACTORIAL HepG2 Assay for human Sterol Regulatory Element Binding (SREBP) (AID 2282962); conditions: HepG2 Attagene cis-factorial SREBP reporter, mRNA; actives raise or lower the signal
Procedure, shortened: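 Endogenous SREBP activity read as cis-element-driven reporter transcript in transiently transfected HepG2, 24 h post-dosing; quantified via RT-PCR plus capillary electrophoresis of fluorescent fragments. Gain or loss of signal fitted relative to DMSO baseline.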

[9] = target: Signal transducer and activator of transcription 3 (Homo sapiens) (UniProt P40763); assay: ATG_STAT3_CIS: Attagene CIS-FACTORIAL HepG2 Assay for human Signal Transducer and Activator of Transcription 3 (STAT3) (AID 2282963); conditions: HepG2, Attagene cis-factorial STAT3 reporter transcription; actives raise or lower the signal
Sequence of Signal transducer and activator of transcription 3 (Homo sapiens) (P40763 whole entry, looked up): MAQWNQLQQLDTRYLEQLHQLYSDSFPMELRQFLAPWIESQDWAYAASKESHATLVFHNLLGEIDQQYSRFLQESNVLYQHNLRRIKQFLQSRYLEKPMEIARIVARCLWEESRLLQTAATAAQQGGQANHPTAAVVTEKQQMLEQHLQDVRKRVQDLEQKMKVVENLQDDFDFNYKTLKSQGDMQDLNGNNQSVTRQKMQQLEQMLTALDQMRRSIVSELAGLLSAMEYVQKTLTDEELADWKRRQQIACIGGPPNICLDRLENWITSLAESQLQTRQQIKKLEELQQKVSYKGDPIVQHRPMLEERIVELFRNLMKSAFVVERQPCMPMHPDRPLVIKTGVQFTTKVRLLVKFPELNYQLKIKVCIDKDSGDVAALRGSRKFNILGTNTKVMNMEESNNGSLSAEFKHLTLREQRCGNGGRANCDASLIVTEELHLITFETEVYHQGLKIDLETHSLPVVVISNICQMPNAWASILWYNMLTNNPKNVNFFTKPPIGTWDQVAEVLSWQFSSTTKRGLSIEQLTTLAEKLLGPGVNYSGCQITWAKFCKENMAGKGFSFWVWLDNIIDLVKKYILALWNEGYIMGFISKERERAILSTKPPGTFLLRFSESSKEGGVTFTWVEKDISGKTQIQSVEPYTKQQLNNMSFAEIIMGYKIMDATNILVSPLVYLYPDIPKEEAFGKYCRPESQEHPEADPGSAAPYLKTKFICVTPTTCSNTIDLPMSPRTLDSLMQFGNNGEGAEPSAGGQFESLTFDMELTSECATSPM
Procedure, shortened: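 Uses human liver HepG2 transiently carrying cis-regulated reporter transcription units. Following 24 h dosing, reporter mRNA induction was detected by RT-PCR and capillary electrophoresis, analysed bidirectionally versus DMSO.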

[10] = ATG_TA_CIS: Attagene CIS-FACTORIAL HepG2 Assay for human TA Basal Promoter (AID 2282964); conditions: HepG2 Attagene CIS-factorial TA basal promoter reporter; actives raise or lower the signal
Procedure, shortened: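 Fluorescence from labelled RT-PCR reporter fragments, separated by capillary electrophoresis, gives the signal. Cells: HepG2 transiently carrying multiple reporter units, 24 h chemical dosing. Gain or loss relative to DMSO.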

Compound | outcome [1] | outcome [2] | outcome [3] | outcome [4] | outcome [5] | outcome [6] | outcome [7] | outcome [8] | outcome [9] | AC50 [1] | AC50 [3] | AC50 [4] | AC50 [5] | AC50 [2] | AC50 [6] | AC50 [10] | outcome [10] | AC50 [8]
O=c1[nH]cccc1O | inactive | inactive | inactive | inactive | inactive | inactive | inactive | inactive | inactive | – | – | – | – | – | – | – | – | –
O=C1c2c(O)ccc(Nc3ccc(CCO)cc3)c2C(=O)c2c([N+](=O)[O-])ccc(O)c21 | – | inactive | – | – | – | inactive | inactive | inactive | inactive | 38.6 µM (active) | 6.06 µM (active) | 24.1 µM (active) | 4.01 µM (active) | – | – | – | – | –
CC(=O)CCC(C)C | inactive | inactive | – | inactive | inactive | inactive | inactive | inactive | inactive | – | 52.9 µM (active) | – | – | – | – | – | – | –
CCN=C1C=CC(=C(c2ccc(N(CC)CC)cc2)c2ccc(N(CC)CC)cc2)c2ccccc21 | – | – | – | inactive | – | – | inactive | inactive | inactive | 0.0478 µM (active) | 1.23 µM (active) | – | 0.068 µM (active) | 1.78 µM (active) | 0.0762 µM (active) | 1.23 µM (active) | – | –
Cc1cnccn1 | inactive | inactive | inactive | inactive | inactive | inactive | inactive | inactive | inactive | – | – | – | – | – | – | – | – | –
OCCCc1cccnc1 | inactive | inactive | inactive | inactive | inactive | inactive | inactive | inactive | inactive | – | – | – | – | – | – | – | – | –
O=C(O)C(F)(F)OC(F)(F)C(F)(F)OC(F)(F)C(F)(F)OC(F)(F)F | inactive | inactive | inactive | – | inactive | inactive | inactive | inactive | inactive | – | – | 36.4 µM (active) | – | – | – | – | – | –
C#CC(O)CCC (stereo not given) | inactive | inactive | inactive | inactive | inactive | inactive | inactive | inactive | inactive | – | – | – | – | – | – | – | inactive | –
OCC1CCCO1 (stereo not given) | inactive | inactive | inactive | inactive | inactive | inactive | inactive | inactive | inactive | – | – | – | – | – | – | – | inactive | –
NS(=O)(=O)C(F)(F)C(F)(F)C(F)(F)C(F)(F)C(F)(F)C(F)(F)F | inactive | inactive | – | – | inactive | inactive | inactive | inactive | inactive | – | 41 µM (active) | 50.2 µM (active) | – | – | – | – | – | –
CCC(C)CO (stereo not given) | inactive | inactive | inactive | inactive | inactive | inactive | inactive | inactive | inactive | – | – | – | – | – | – | – | – | –
O=C(c1ccccc1)c1ccc(O)cc1O | inactive | inactive | – | inactive | inactive | inactive | inactive | inactive | inactive | – | 48.6 µM (active) | – | – | – | – | – | – | –
CCCCCC/C=C/CCCCCCCC(=O)O | inactive | inactive | inactive | inactive | inactive | inactive | inactive | inactive | inactive | – | – | – | – | – | – | – | inactive | –
C=CC(=O)OCC(F)(F)C(F)(F)C(F)(F)C(F)(F)C(F)(F)C(F)(F)C(F)(F)C(F)F | inactive | inactive | – | inactive | inactive | – | inactive | inactive | inactive | – | 38.3 µM (active) | – | – | – | 271 µM (active) | – | inactive | –
O=C=NCc1cccc(CN=C=O)c1 | inactive | inactive | inactive | inactive | inactive | inactive | inactive | inactive | inactive | – | – | – | – | – | – | – | – | –
COC(F)(C(F)F)C(F)(F)F (stereo not given) | inactive | inactive | inactive | inactive | inactive | inactive | inactive | inactive | inactive | – | – | – | – | – | – | – | inactive | –
CCCCCCCCCCCC(=O)Cl | inactive | inactive | inactive | – | inactive | inactive | inactive | – | inactive | – | – | 49.9 µM (active) | – | – | – | – | inactive | 41.2 µM (active)
FC(F)(F)C(F)(F)C(F)(F)C(F)(F)C(F)(F)C(F)(F)C(F)(F)CCI | inactive | inactive | inactive | inactive | inactive | inactive | inactive | inactive | inactive | – | – | – | – | – | – | – | inactive | –
Oc1ccc2c(c1)CCC2 | inactive | inactive | inactive | inactive | inactive | inactive | inactive | inactive | inactive | – | – | – | – | – | – | – | – | –
O=C(O)C(F)(F)C(F)(F)C(F)(F)C(F)(F)C(F)(F)C(F)(F)C(F)F | inactive | inactive | – | – | inactive | inactive | inactive | – | inactive | – | 27.6 µM (active) | 46.1 µM (active) | – | – | – | – | inactive | 63.5 µM (active)
CC(C)(C)C(=O)C1C(=O)c2ccccc2C1=O | – | inactive | – | – | inactive | inactive | inactive | inactive | inactive | 27.8 µM (active) | 13.9 µM (active) | 59.7 µM (active) | – | – | – | – | – | –
CO[Si](CCCOCC1CO1)(OC)OC (stereo not given) | inactive | inactive | inactive | inactive | inactive | inactive | inactive | inactive | inactive | – | – | – | – | – | – | – | – | –
CC(C)C(=O)OCc1ccccc1 | inactive | inactive | inactive | inactive | inactive | inactive | inactive | inactive | inactive | – | – | – | – | – | – | – | – | –
NC(=O)C(F)(F)C(F)(F)C(F)(F)C(F)F | inactive | inactive | inactive | inactive | inactive | inactive | inactive | inactive | inactive | – | – | – | – | – | – | – | – | –
CCOC(C=C(C)CCC=C(C)C)OCC | inactive | inactive | – | inactive | – | inactive | inactive | inactive | inactive | – | 31.2 µM (active) | – | 38.3 µM (active) | – | – | – | inactive | –
